Y pestis TopoI: Yersinia pestis topoisomerase I inhibitors, primary screen, biochemical, cleavage product accumulation, plate reader, single point; DNA topoisomerase I (Yersinia pestis CO92); Y. pestis Topo-I cleavage product accumulation; activity, % at 10 µM; hit rate 0.064% among 360,000; AID 504884, 2011; in the data active means activity above about 50%, passing the limit was not always enough
BH1578 lux ind: inducers of Vibrio cholerae quorum light production without autoinducers, primary screen, BH1578 luxS cqsA deficient, single point; AID 588436, 2011; hit rate 0.16% among 350,000; V. cholerae BH1578 lux reporter, luminescence, 6 h; activation, % at 18.7 µM; in the data active means activation mostly above about 9.7%, no sharp cut-off
BioA inh: M. tuberculosis BioA enzyme inhibitors, primary screen, biochemical, plate reader, single point, HTS; 7,8-diaminopelargonic acid synthase BioA (Mycobacterium tuberculosis); purified M. tuberculosis BioA enzyme; inhibition, % at 9.99 µM; hit rate 0.096% among 360,000; AID 602481, 2012; in the data active means inhibition above about 40%
TcdB GH inh: TcdB glycohydrolase inhibitors, primary screen, biochemical, single point, plate reader. TcdB glycohydrolase enzymatic assay. inhibition, % at 9.99 µM. hit rate 0.24% among 350,000; in the data active means inhibition above about 10%
FadD28 FP inh: inhibitors of FadD28 bisubstrate probe binding, primary screen, biochemical, fluorescence polarization, single point; inhibition, % at 12.5 µM; hit rate 0.22% among 360,000; AID 588549, 2011; in the data active means inhibition above about 8.5%, passing the limit was not always enough
An asterisk follows results filed as active; i = inactive; nt = no result shown; + = active, no number. Only some compounds are listed: those with a hit (about 0.61% of all), similar ones and a draw of the others.

SMILES	Y pestis TopoI	BH1578 lux ind	BioA inh	TcdB GH inh	FadD28 FP inh
COc1cccc(-c2noc(Cn3nc(C(=O)O)c4ccccc4c3=O)n2)c1	54*	0	-1	1	nt
COC(=O)CSc1nc(SCc2ccc(C)cc2)nc2c1CCCC2	58*	0	-1	nt	-4
CN(C)C1=NC[C@H](Cc2ccccc2)N1CCCCc1ccccc1	-4	1	9	-1	-4
O=C(CN1C(=O)S/C(=C\c2ccccc2)C1=O)Nc1cc([N+](=O)[O-])ccc1O	-5	-1	8	0	18*
CC1(C)CC(=O)C=C(c2ccc(COC(=O)/C=C/c3ccccc3)cc2)C1=O	56*	i	0	0	-3
Cn1c(=O)c2cc(NC(=S)NC3CCCCC3)ccc2n1Cc1ccc(Cl)cc1	10	-1	1	1	17*
Cc1ccc(CNCCCn2cnc(C(=O)Nc3ccc(C)c(C)c3)n2)o1	8	-1	-1	14*	0
CC1(C)CC(=O)C2=C(C1)NC1=C(C(=O)c3ccccc31)C2c1cc([N+](=O)[O-])ccc1O (stereo not given)	-18	i	nt	1	21*
CO[C@H]1CC[C@@H]2CCOc3ccc(C#N)cc3C(=O)N(C)C[C@H](OC)[C@@H](C)C(=O)N(C)C[C@@H]1O2	nt	nt	0	0	nt
COc1ccc(NC(=O)N2CC3(C2)CN(C(=O)CN2CCOCC2)[C@H](CO)c2[nH]c4cc(OC)ccc4c23)cc1	nt	nt	nt	-2	nt
CCCN(CCC)CCCNC(=O)c1cn(CCOC)c(=O)c2c1c1ccccc1n2C	2	i	-1	nt	-2
Cc1ccc(SCC(=O)NCCC2=CCCCC2)cc1	51*	3	-5	nt	-2
CN(C)CC(=O)N1CC2(C1)[C@@H](c1ccccc1)[C@@H](CO)N2C(=O)C1CCC1	nt	nt	nt	0	nt
Cc1cccc(C(=O)OCC(=O)Nc2c(C)nn(-c3ccccc3)c2C)c1O	-15	-1	nt	2	-2
Cc1noc(C)c1S(=O)(=O)Nc1ccc2c(c1)C(=O)N([C@@H](C)CO)C[C@H](C)[C@H](CN(C)Cc1ccc(C(=O)O)cc1)O2	nt	nt	-2	0	nt
C[C@H]1CN([C@@H](C)CO)C(=O)Cc2cc(NS(C)(=O)=O)ccc2O[C@H]1CN(C)C(=O)NC1CCCCC1	nt	nt	1	1	nt
CC(C)CC(NC(=O)C(CC(C)C)NC(=O)OC(C)(C)C)C(=O)O (stereo not given)	3	-2	-1	nt	-4
CCN(C(=O)COC(=O)c1c2c(nc3ccccc13)CCC2)c1c(N)n(Cc2ccccc2)c(=O)[nH]c1=O	15	-3	0	1	-2
O=C1NC(Cc2ccccc2)c2nc3ccccc3c(=O)n2-c2cc3ccccc3cc21 (stereo not given)	51*	-1	-1	1	-3
CSc1ccc(/C=N/NC(=O)CN2CCN(Cc3ccc(Cl)cc3)CC2)cc1	31	0	nt	-1	-1
COc1ccc(CC(=O)OCC(=O)N2c3ccccc3CC2C)cc1OC (stereo not given)	5	-1	0	0	-1
Cc1ccc(NC(=O)CN2C(=O)N/C(=C/c3cccn3-c3ccc(C(=O)O)cc3)C2=O)cc1	-15	0	nt	nt	18*
C[C@H](CO)N1C[C@H](C)[C@@H](CN(C)Cc2cccnc2)Oc2ncc(-c3cccc(F)c3)cc2C1=O	nt	nt	4	0	nt
CN(C(=O)COC(=O)CNC(=O)c1ccccc1Cl)c1ccccc1	0	i	nt	15*	-4
O=C(COc1ncnc2ccccc12)NCCc1ccc(F)cc1	-4	-1	nt	13*	-4
SMILES	Y pestis TopoI	BH1578 lux ind	BioA inh	TcdB GH inh	FadD28 FP inh
COc1cccc(-c2ccc(C3[C@@H]4CN(S(=O)(=O)c5cccc(OC)c5)C[C@H]3N4)cc2)c1 (stereo not given in full)	nt	nt	nt	0	nt
O=C(NN1C(=O)/C(=C/c2ccc(O)c([N+](=O)[O-])c2)SC1=S)c1ccccc1Cl	-17	-1	nt	-2	21*
CCCCN(C(=O)NC(=O)Nc1ccccc1OCC)S(C)(=O)=O	-3	38*	-2	nt	1
N#C/C(=C\c1coc2ccccc2c1=O)C(N)=S	-4	-1	nt	0	-1
O=C(OCn1nnc2ccccc2c1=O)c1cc2ccccc2o1	3	0	-1	13*	-3
COc1ccc(-c2n[nH]c3c2C(c2ccc(OC)c(OC)c2)N(c2ccccc2)C3=O)cc1 (stereo not given)	3	0	65*	nt	-6
COc1cc(SC)ccc1C(=O)OCC(=O)NC(=O)NC(C)C	11	0	nt	0	-4
CCCCCn1c(CN2CCN(C(=O)c3ccco3)CC2)nc2c1c(=O)n(C)c(=O)n2C	30	-1	7	3	0
CC(C)C#Cc1cnc2c(c1)C(=O)N([C@@H](C)CO)C[C@H](C)[C@H](CN(C)C(=O)CCN1CCCCC1)O2	nt	nt	-2	1	nt
CC(=O)Nc1nc(C)c(Oc2ccc(Cl)cc2Cl)c(=O)[nH]1	1	17*	0	nt	-2
COc1ccc(/C=N/n2c(-c3cc(C)[nH]n3)n[nH]c2=S)cc1	2	-1	nt	4	-3
CC1CC(C)CN(C(=O)Cn2c(-c3nonc3N)nc3ccccc32)C1 (stereo not given)	-5	0	0	nt	1
O=C(COc1c(Br)cc(Br)c2cccnc12)N1CCc2ccccc2C1	57*	-3	2	2	-3
O=C(C[C@@H]1C[C@H]2c3cc(NC(=O)Nc4ccccc4)ccc3O[C@H]2[C@H](CO)O1)NCc1ccccc1	nt	nt	0	12*	nt
FC(F)(F)c1ccc(-c2cccc3c2C2CC3CCN2)cc1 (stereo not given)	4	i	22	-1	-5
O=[N+]([O-])c1cc(C(F)(F)F)ccc1NCCc1c[nH]c2ccc(O)cc12	-18	-4	-1	nt	12*
C[C@H]1CN([C@@H](C)CO)C(=O)c2cc(-c3ccccc3)cnc2O[C@@H]1CN(C)C(=O)Cc1cccnc1	nt	nt	4	-1	nt
O=C(CSc1nnc(-c2ccncc2)o1)N1CCCCCC1	1	4	nt	18*	-1
Cc1ccc(/C=C2/SC(=S)N(CCCC(=O)Nc3cc([N+](=O)[O-])ccc3O)C2=O)cc1	-4	i	0	0	-2
CCCn1c(O)c(N=NC(=O)CNC(=O)Cc2ccc(OC)cc2)c2ccccc21	17	439*	-1	4	0
COc1ccc(CN(C)Cc2cc(=O)oc3cc(C)c(C(C)C)cc23)cc1OC	23	0	-4	0	0
N#Cc1cccc(-c2ccc([C@H]3[C@@H](CO)N4CCCCN(C(=O)Nc5ccccc5)C[C@@H]34)cc2)c1	nt	nt	0	0	nt
COc1ccc(NC(=O)c2cc(C)nc3ccccc23)c(OC)c1	-11	-4	nt	12*	-2
CCN(CC)c1ccc2c(-c3ccc(S(=O)(=O)O)cc3S(=O)(=O)[O-])c3ccc(=[N+](CC)CC)cc-3oc2c1	+	-6	-78	-43	135*
CN(CC(=O)Nc1ccccc1Oc1ccccc1)Cc1ccccc1F	60*	0	nt	nt	-8
C#CCOCCOCCOCCNc1nc(N2CCN(C(=O)CCCCCCCCCCNC(=O)[C@H]([C@@H](C)CC)n3cc(CCCCN=C(N)N)nn3)CC2)nc(N2CCN(C(=O)CCCCCCCCCCNC(=O)[C@@H]([C@H](C)O)n3cc(C)nn3)CC2)n1	9	0	-2	1	15*
